Data as given in PubChem BioAssay (NCATS).
Records with an inconclusive call do not appear. Where a call stands in place of a potency, no number is given. Active and inactive are the calls of the source. The call rests on the fitted dose curve; in most records, active means well fitted inhibition curve with a large enough effect; inconclusive means small, poorly fitted or top-dose-only effect; inactive means flat fitted curve, though single readings scatter.

Assay: High Content Imaging Cell-Based qHTS for Inhibitors of the mTORC1 Signaling Pathway in MEF (Tsc2-/-, p53-/-) Cells (AID 2666);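 further: percent of cells scored positive for phospho-rpS6 Ser235/236 immunostaining by imaging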
Details: series mostly up to 38.3 µM
Source text: NIH Molecular Libraries Probe Production Centers Network [MLPCN]
NIH Chemical Genomics Center [NCGC]
Assay Submitter (PI): Blenis, John; Hoffman, Greg; Harvard University
NCGC Assay Overview: Thee mammalian target of rapamycin (mTOR) is an intracellular serine/threonine kinase Aberrant regulation of mTOR signaling plays a causative role in a number of human diseases, including cancer, benign tumors such as lymphangioleiomyomatosis (LAM) and Tuberous Sclerosis Complex (TSC), and metabolic diseases such as diabetes and obesity. This project aims to identify inhibitors of ribosomal protein S6 (rpS6) phosphorylation. The phosphorylation of rpS6 is a key event downstream of mTOR activation. The assay uses a phospho-specific antibody of phospho-rpS6 to detect inhibitors of mTOR activation. Mutations in the Tsc1 and Tsc2 genes are the underlying genetic lesions responsible for TSC, causing constitutive activation of the mTORC1 pathway and leading to profound effects on cell metabolism. Aberrant metabolism in cancer has recently received significant attention as a target to develop therapeutic agents in the treatment of cancer1. As Tsc2-/- cells have lost the ability to respond to energy and growth factor deprivation, these cells are unable to properly down regulate cellular biosynthetic processes in response to metabolic stress, and are thus extremely sensitive to glucose deprivation-induced death.2 A central goal of this project is to explore the unique cell survival and metabolic properties of cells with Tsc1 or Tsc2 by screening for compounds that selectively target the Tsc2-/- MEFs by screening both Tsc2-/- and WT MEF cell lines. We hope to better understand these aspects of TSC physiology in order to exploit them for therapeutic benefit.
NCGC IN Cell Assay Protocol:
For quantitative high throughput analysis of mTORC1 signaling, we developed a cell-based assay for immuno-fluorescence based detection of rpS6 phosphorylation on the Acumen Explorer that will be used a platform for the primary small molecule screen. Mouse embryonic fibroblasts (MEFs) are cultured in 1536-well plates using DMEM + 10% FBS. Twenty-four hrs after plating, test compounds (solubilized in DMSO) are delivered and incubated with the cells for 24 hrs at 37 degree Celsius. Following the incubation, media with compound is aspirated and the cells are fixed in 4% paraformaldehyde (PFA) containing PBS + 0.2% TX-100. Next, PFA is aspirated, cells are washed two times with PBS plus 0.2% TX-100 and the cells are blocked for 1 hr at room temperature (blocking buffer: LiCOR Blocking Buffer plus 0.2% TX-100). This is followed by aspiration and staining with Alexa-488 conjugated-phospho-rpS6 Ser235/236 antibody for 2 hours at room temperature (Cell Signaling Technology # 4803, 1:50 dilution in blocking buffer). Cells are washed two times with PBS plus 0.2% TX-100, and stained with 10 uM propidium iodide (PI) for 20-25 minutes for cell number measurement (1:500 dilution of Hoescht staining is also added for IN Cell imaging). Active wells which are selected (based on Acumen results) are imaged on the IN Cell 1000 (GE Healthcare) using the D360/40X and HQ480/40X excitation filters for the Hoechst and Alexa-488 cytoplasmic stains, respectively. The fluorescence emission filters used were HQ460/40M and HQ535/50M for the Hoechst and Alexa-488 cytoplasmic stains, respectively. The normalized phospho-S6 staining is calculated as the ratio of […] for the single concentration rapamycin control ([…] nM) and DMSO columns. […] Inhibition of the pathway is defined based on the normalized phospho-S6 intensity in rapamycin treated cells. Each treatment is reported as the % positive cells in the well, where thresholds are defined by selecting wells with the highest and lowest signal and differentiating between the % non-active and % active populations. […]
Potency means the concentration at half of the fitted maximal effect.

| SMILES | Potency |
| --- | --- |
| O=C(NCCN1CCOCC1)c1ccc(Cl)cc1 | inactive |
| CC(C)(C)c1ccc(C(O)CCCN2CCC(C(O)(c3ccccc3)c3ccccc3)CC2)cc1 (centres undefined) | 18.5 µM (active) |
| CN(C)CCC(c1ccccc1)c1ccccn1 (centres undefined) | inactive |
| O=C(O)CCc1nc(-c2ccccc2)c(-c2ccccc2)o1 | inactive |
| CC(=O)CCCCn1c(=O)c2c(ncn2C)n(C)c1=O | inactive |
| CCN1CCC[C@H]1CNC(=O)c1cc(S(N)(=O)=O)ccc1OC | inactive |
| Clc1ccc(Cn2c(CN3CCCC3)nc3ccccc32)cc1 | inactive |
| CC(C)OC(=O)C(C)(C)Oc1ccc(C(=O)c2ccc(Cl)cc2)cc1 | inactive |
| CC1(C)CCC2=C(O1)c1ccccc1C(=O)C2=O | inactive |
| CCn1cc(C(=O)O)c(=O)c2ccc(C)nc21 | inactive |
| CCN(CC)CCOC(=O)c1ccc(N)cc1 | inactive |
| Cc1cccc(C)c1OCC(C)N (centres undefined) | inactive |
| Clc1ccc(C(c2ccc(Cl)cc2)n2cc[n+](CC(OCc3ccc(Cl)cc3Cl)c3ccc(Cl)cc3Cl)c2)cc1 (centres undefined) | inactive |
| NCCS | inactive |
| O=C1NC(=O)C(c2ccccc2)(c2ccccc2)N1 | inactive |
| CC(=O)c1ccc(S(=O)(=O)NC(=O)NC2CCCCC2)cc1 | inactive |
| CCCCCN(C)CCC(O)(P(=O)(O)O)P(=O)(O)O | inactive |

| SMILES | Potency |
| --- | --- |
| CCN(CC)C(=O)c1ccc(O)c(OC)c1 | inactive |
| CCCNC(=O)NS(=O)(=O)c1ccc(Cl)cc1 | inactive |
| CC(=O)N[C@@H](CS)C(=O)O | inactive |
| COc1ccccc1N1CCN(CCCNc2cc(=O)n(C)c(=O)n2C)CC1 | inactive |
| CC(=O)O[C@]1(C(C)=O)CC[C@H]2[C@@H]3C=C(Cl)C4=CC(=O)[C@@H]5C[C@@H]5[C@]4(C)[C@H]3CC[C@@]21C | inactive |
| COc1ccc(Cc2nccc3cc(OC)c(OC)cc23)cc1OC | inactive |
| C[N+](C)(C)CCCCCC[N+](C)(C)C | inactive |
| O=c1c(-c2ccc(O)cc2)coc2cc(O)ccc12 | inactive |
| COc1cccc(-c2cc(=O)c3ccccc3o2)c1N | inactive |
| C[N+](C)(C)CC(=O)O | inactive |
| O=c1cc(-c2ccc(O)cc2)oc2cc(O)cc(O)c12 | inactive |
| CC(C)NCC(O)COc1cccc2[nH]ccc12 (centres undefined) | inactive |
| CCCCC1C(=O)N(c2ccccc2)N(c2ccccc2)C1=O | inactive |
| O=C1NCC2(CCN(CCc3ccccc3)CC2)O1 | inactive |
| CCN(CC)CCNC(=O)c1ccc(N)cc1 | inactive |
| NC(N)=Nc1nc(CSCC/C(N)=N/S(N)(=O)=O)cs1 | inactive |
| COC(=O)[C@@H]1[C@H]2C[C@H]3c4[nH]c5ccccc5c4CCN3C[C@@H]2CC[C@@H]1O | inactive |
